Measured values published in PubChem BioAssay AID1159580 (chemical genetic matrix, 2015).
Several values for one entry are separate records, joined by “and”; a condition that tells them apart may be missing. Equal entries are not always repeated. About 2,000 (36%) of roughly 5,500 compounds were called active. Not shown: some 18% with an inconclusive outcome. No stated cut-off is given here; in the data, active means normalized growth mostly below about 0.91 (no sharp cut-off); inconclusive means no clear call, values can overlap the other calls; inactive means mostly above about 0.92. The list shows a part of the results.

Assay: chemical genetic growth profiling, strain panel (AID 1159580);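 further: tested at 20 µM; growth read once vehicle control cultures reached saturation at 30 °C; 1 = growth at the plate median or of vehicle wells; lower values mean less growth of the strain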
Conditions: S. cerevisiae deletion strains, growth OD
[1] = locus YAL013W, strain DEP1, hits give low values
[2] = locus YMR307W, strain GAS1, hits give low values
[3] = locus YNL128W, strain TEP1, hits give low values

Measured: normalized growth

NO
inactive: [1] 0.994 | locus YAL040C, strain CLN3, hits give low values 0.946 | locus YCL061C, strain MRC1 (second series), hits give low values 1.01 | locus YDR363W, strain ESC2, hits give low values 0.997 | locus YER002W, strain NOP16, hits give low values 1.01 | locus YGR229C, strain SMI1, hits give low values 1.1 | locus YJR075W, strain HOC1, hits give low values 1.02 | locus YMR263W, strain SAP30, hits give low values 1.01 | [2] 1.02 | [3] 0.998 | locus YNL153C, strain GIM3, hits give low values 0.988 | locus YNL175C, strain NOP13, hits give low values 1.01 | locus YNL197C, strain WHI3, hits give low values 0.976 | locus YNL224C, strain SQS1, hits give low values 1 | locus YOR083W, strain WHI5 (second series), hits give low values 0.946 | locus YPL055C, strain LGE1, hits give low values 1.01 | locus YPL241C, strain CIN2, hits give low values 1

COC(=O)C[C@H]1C(C)(C)C(=O)[C@@H]2CC3C4=CC(=O)O[C@@H](c5ccoc5)[C@]4(C)CCC3[C@@]1(C)C2=O (stereo not given in full)
inactive: [1] 0.98 | locus YAL021C, strain ccr4, hits give low values 0.967 | locus YAL026C, strain drs2, hits give low values 0.969 | locus YAL030W, strain snc1, hits give low values 0.979 | locus YBL061C, strain skt5, hits give low values 0.985 | locus YBR009C, strain hhf1, hits give low values 0.985 | locus YBR021W, strain FUR4, hits give low values 0.998 | locus YBR023C, strain chs3, hits give low values 0.99 | locus YBR171W, strain sec66, hits give low values 0.995 | locus YBR229C, strain ROT2, hits give low values 0.944 | locus YBR231C, strain swc5, hits give low values 0.998 | locus YBR279W, strain paf1, hits give low values 0.996 | locus YCL011C, strain gbp2, hits give low values 0.988 | locus YCL016C, strain dcc1, hits give low values 0.989 | locus YCL029C, strain bik1, hits give low values 0.973 | locus YCL061C, strain MRC1, hits give low values 0.976 | locus YCL069W, strain vba3, hits give low values 0.99 | locus YCR088W, strain abp1, hits give low values 0.98 | locus YDL005C, strain med2, hits give low values 0.978 | locus YDL035C, strain GPR1, hits give low values 0.959 | locus YDL040C, strain nat1, hits give low values 0.99 | locus YDL074C, strain BRE1, hits give low values 0.954 | locus YDL101C, strain DUN1, hits give low values 0.987 | locus YDL185W, strain tfp1, hits give low values 0.954 | locus YDL192W, strain arf1, hits give low values 0.985 | locus YDR001C, strain nth1, hits give low values 0.975 | locus YDR069C, strain doa4, hits give low values 0.977 | locus YDR101C, strain arx1, hits give low values 0.985 | locus YDR137W, strain rgp1, hits give low values 0.947 | locus YDR159W, strain sac3, hits give low values 0.97 | locus YDR162C, strain NBP2, hits give low values 0.96 | locus YDR195W, strain ref2 0.972 | locus YDR297W, strain sur2, hits give low values 1.05 | locus YDR318W, strain mcm21, hits give low values 0.98 | locus YDR334W, strain swr1, hits give low values 0.972 | locus YDR335W, strain msn5, hits give low values 0.983 | locus YDR388W, hits give low values 0.988 | locus YDR392W, strain spt3, hits give low values 0.993 | locus YDR502C, strain sam2, hits give low values 0.995 | locus YEL003W, strain gim4, hits give low values 0.989 | locus YEL037C, strain rad23, hits give low values 0.985 | locus YEL061C, strain CIN8 (second series), hits give low values 0.982 | locus YEL061C, strain CIN8, hits give low values 0.978 | locus YER015W, strain faa2, hits give low values 0.999 | locus YER016W, strain bim1, hits give low values 0.985 | locus YER110C, hits give low values 0.964 | locus YER111C, strain swi4, hits give low values 0.978 | locus YER155C, strain BEM2 (second series), hits give low values 0.978 | locus YER155C, strain BEM2, hits give low values 0.995 | locus YER167W, strain BCK2, hits give low values 0.978 | locus YFR010W, strain ubp6, hits give low values 0.964 | locus YGL078C, strain dbp3, hits give low values 0.97 | locus YGL086W, strain mad1, hits give low values 0.975 | locus YGL167C, strain pmr1, hits give low values 0.977 | locus YGL173C, strain kem1, hits give low values 0.982 | locus YGL227W, strain vid30, hits give low values 0.99 | locus YGL240W, strain doc1, hits give low values 1 | locus YGL248W, strain PDE1, hits give low values 0.971 | locus YGL253W, strain hxk2, hits give low values 0.98 | locus YGR135W, strain pre9, hits give low values 1.04 | locus YGR252W, strain gcn5, hits give low values 1.04 | locus YHR013C, strain ard1, hits give low values 0.983 | locus YHR027C, strain rpn1, hits give low values 0.979 | locus YHR030C, strain SLT2, hits give low values 0.979 and 0.991 | locus YHR079C, strain IRE1 (second series), hits give low values 0.969 | locus YHR079C, strain IRE1, hits give low values 0.979 | locus YHR094C, strain hxt1, hits give low values 0.97 | locus YHR129C, strain ARP1, hits give low values 0.987 | locus YHR142W, strain chs7, hits give low values 0.983 | locus YHR200W, strain rpn10, hits give low values 0.981 | locus YIL066C, strain RNR3, hits give low values 0.952 | locus YIL073C, strain SPO22, hits give low values 0.957 | locus YIL125W, strain kgd1, hits give low values 0.982 | locus YIR030C, strain dcg1, hits give low values 0.985 | locus YJL092W, strain hpr5, hits give low values 0.981 | locus YJL095W, strain BCK1 (second series), hits give low values 0.983 | locus YJL095W, strain BCK1, hits give low values 1.01 and 0.983 | locus YJL115W, strain asf1, hits give low values 0.964 | locus YJL129C, strain trk1, hits give low values 0.965 | locus YJL134W, strain LCB3, hits give low values 0.97 | locus YJL154C, strain vps35, hits give low values 0.99 | locus YJL164C, strain tpk1, hits give low values 0.988 | locus YJL166W, strain qcr8, hits give low values 0.989 | locus YJL168C, strain set2, hits give low values 0.991 | locus YJL187C, strain SWE1 (second series), hits give low values 0.993 | locus YJL187C, strain SWE1, hits give low values 0.998 | locus YJR066W, strain TOR1, hits give low values 0.943 | locus YKL009W, strain mrt4, hits give low values 0.956 | locus YKL068W, hits give low values 0.979 | locus YKL085W, strain MDH1 (second series), hits give low values 0.986 | locus YKL085W, strain MDH1, hits give low values 0.986 | locus YKL160W, strain elf1, hits give low values 0.992 | locus YKL190W, strain CNB1, hits give low values 0.98 | locus YKR001C, strain vps1, hits give low values 0.979 | locus YKR026C, strain gcn3, hits give low values 0.984 | locus YKR091W, strain srl3, hits give low values 0.984 | locus YLL001W, strain dnm1, hits give low values 0.979 | locus YLL026W, hits give low values 0.982 | locus YLL041C, strain sdh2, hits give low values 0.978 | locus YLR027C, strain aat2, hits give low values 1 | locus YLR039C, strain RIC1, hits give low values 0.902 | locus YLR058C, strain SHM2, hits give low values 0.961 | locus YLR102C, strain apc9, hits give low values 0.979 | locus YLR113W, strain HOG1, hits give low values 1 | locus YLR221C, strain rsa3, hits give low values 0.992 | locus YLR258W, strain gsy2, hits give low values 0.981 | locus YLR262C, strain YPT6 (second series), hits give low values 0.982 | locus YLR262C, strain YPT6, hits give low values 0.916 | locus YLR268W, strain sec22, hits give low values 0.997 | locus YLR320W, strain mms22, hits give low values 0.982 | locus YLR330W, strain CHS5, hits give low values 0.983 | locus YLR342W, strain FKS1 (second series), hits give low values 1.02 | locus YLR342W, strain FKS1, hits give low values 0.99 | locus YLR357W, strain rsc2, hits give low values 0.977 | locus YLR370C, strain arc18, hits give low values 0.987 | locus YLR371W, strain rom2, hits give low values 0.981 | locus YLR384C, strain iki3, hits give low values 0.983 | locus YLR418C, strain cdc73, hits give low values 1 | locus YML016C, strain PPZ1, hits give low values 0.978 | locus YML032C, strain rad52, hits give low values 0.945 | locus YML120C, strain ndi1, hits give low values 0.992 | locus YML124C, strain tub3, hits give low values 0.994 | locus YMR058W, strain fet3, hits give low values 0.969 | locus YMR078C, strain ctf18, hits give low values 0.958 | locus YMR125W, strain sto1, hits give low values 0.973 | locus YMR129W, hits give low values 0.993 | locus YMR205C, strain PFK2, hits give low values 0.977 | locus YMR223W, strain ubp8, hits give low values 1 | locus YMR231W, strain pep5, hits give low values 0.968 | [2] 1.01 | locus YNL067W, strain RPL9B, hits give low values 1.01 | locus YNL071W, strain lat1, hits give low values 0.979 | [3] 0.945 | locus YNL183C, strain NPR1, hits give low values 0.972 | locus YNL209W, strain ssb2, hits give low values 0.989 | locus YNL233W, strain BNI4, hits give low values 1.02 | locus YNL248C, strain rpa49, hits give low values 0.967 | locus YNL250W, strain rad50, hits give low values 0.98 | locus YNL271C, strain bni1, hits give low values 0.976 | locus YNL298W, strain CLA4, hits give low values 0.962 | locus YNL307C, strain MCK1, hits give low values 0.978 | locus YNL322C, strain KRE1 (second series), hits give low values 0.995 | locus YNL322C, strain KRE1, hits give low values 0.981 | locus YNR049C, strain mso1, hits give low values 0.976 | locus YNR052C, strain pop2, hits give low values 0.989 | locus YOL006C, strain TOP1, hits give low values 0.934 | locus YOL012C, strain htz1 0.856 | locus YOL147C, strain pex11, hits give low values 0.969 | locus YOR001W, strain rrp6, hits give low values 0.962 | locus YOR061W, strain CKA2, hits give low values 0.964 | locus YOR069W, strain VPS5, hits give low values 0.988 | locus YOR070C, strain gyp1, hits give low values 0.982 | locus YOR080W, strain dia2, hits give low values 0.983 | locus YOR083W, strain WHI5, hits give low values 0.989 | locus YOR106W, strain vam3, hits give low values 0.99 | locus YOR136W, strain idh2, hits give low values 0.971 | locus YOR144C, strain elg1, hits give low values 0.996 | locus YOR184W, strain ser1, hits give low values 0.948 | locus YOR231W, strain MKK1, hits give low values 0.984 | locus YOR265W, strain rbl2, hits give low values 0.986 | locus YOR270C, strain vph1, hits give low values 0.925 | locus YOR290C, strain snf2, hits give low values 1 | locus YOR316C, strain cot1, hits give low values 0.982 | locus YPL051W, strain arl3, hits give low values 1.03 | locus YPL078C, strain atp4, hits give low values 0.985 | locus YPL106C, strain sse1, hits give low values 0.994 | locus YPL240C, strain hsp82, hits give low values 0.984 | locus YPL256C, strain CLN2, hits give low values 0.967 | locus YPR119W, strain clb2, hits give low values 0.99 | locus YPR141C, strain kar3, hits give low values 0.988 | locus YPR163C, strain tif3, hits give low values 0.985 | locus YPR167C, strain met16, hits give low values 0.982 | strain wtn01, hits give low values 0.967
